Results filed as inconclusive are left out. Activity calls are given as the source filed them. Rule for the calls, unless noted: active = hit-call score of the fitted dose curve at least 0.9, where 1 is the maximum; inconclusive = response in the unintended direction; inactive = score below 0.9.
Columns and labels:
[1] = TOX21_p53_BLA_p3_viability: Viability Assessment in the Tox21 HCT-116 p53 Agonism Beta-lactamase Assay, Phase 3 (AID 2283593);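 note: cells exposed to compound for 16 h before reading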
In short: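 HCT-116 cells (4000/well) rested 5 h at 37C, then got DMSO compounds by pin tool (217-fold dilution) for 16 h at 37C, 5% CO2. After the bla read, CellTiter-Glo was added and luminescence read at 30 min, room temperature.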

[2] = molecular target: Cellular tumor antigen p53 (Homo sapiens) (UniProt P04637); assay: TOX21_p53_BLA_p3_ratio: Tox21 HCT-116 p53 Agonism Beta-lactamase Assay, Ratio, Phase 3 (AID 2283596)
Cellular tumor antigen p53 (Homo sapiens), sequence (P04637 whole entry, looked up): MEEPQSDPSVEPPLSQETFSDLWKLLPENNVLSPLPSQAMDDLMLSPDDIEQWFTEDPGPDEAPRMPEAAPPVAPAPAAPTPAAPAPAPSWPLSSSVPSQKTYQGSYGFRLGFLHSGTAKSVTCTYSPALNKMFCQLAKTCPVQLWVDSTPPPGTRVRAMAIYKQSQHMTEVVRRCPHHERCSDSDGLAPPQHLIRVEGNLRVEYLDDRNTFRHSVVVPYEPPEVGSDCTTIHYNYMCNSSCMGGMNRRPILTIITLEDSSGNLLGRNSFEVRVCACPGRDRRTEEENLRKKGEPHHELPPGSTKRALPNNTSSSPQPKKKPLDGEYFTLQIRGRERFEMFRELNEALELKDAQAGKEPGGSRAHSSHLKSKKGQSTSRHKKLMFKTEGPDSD
In short: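 HCT116 p53-bla cells (4000/well) given compound in DMSO (217-fold dilution) after 5 h, incubated 16 h at 37C. CCF4-AM substrate 2 h at room temperature; 460/530 nm emission ratio, gain fitted against DMSO.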

[3] = TOX21_p53_BLA_p5_viability: Viability Assessment in the Tox21 HCT-116 p53 Agonism Beta-lactamase Assay, Phase 5 (AID 2283600)
In short: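 Counter-readout for cytotoxicity: ATP-dependent luminescence from CellTiter-Glo, read in the beta-lactamase wells after 30 min at RT, following a 16 h compound exposure at 37C.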

PGR (gene 5241) [4] = molecular target: PGR (gene 5241) (UniProt P06401); assay: TOX21_PR_BLA_Followup_Agonist_ratio: Tox21 HEK293 Progesterone Receptor (PR) Agonism Beta-lactamase Follow-Up Assay, Ratio (AID 2283933)
PGR (gene 5241), sequence (P06401 whole entry, looked up): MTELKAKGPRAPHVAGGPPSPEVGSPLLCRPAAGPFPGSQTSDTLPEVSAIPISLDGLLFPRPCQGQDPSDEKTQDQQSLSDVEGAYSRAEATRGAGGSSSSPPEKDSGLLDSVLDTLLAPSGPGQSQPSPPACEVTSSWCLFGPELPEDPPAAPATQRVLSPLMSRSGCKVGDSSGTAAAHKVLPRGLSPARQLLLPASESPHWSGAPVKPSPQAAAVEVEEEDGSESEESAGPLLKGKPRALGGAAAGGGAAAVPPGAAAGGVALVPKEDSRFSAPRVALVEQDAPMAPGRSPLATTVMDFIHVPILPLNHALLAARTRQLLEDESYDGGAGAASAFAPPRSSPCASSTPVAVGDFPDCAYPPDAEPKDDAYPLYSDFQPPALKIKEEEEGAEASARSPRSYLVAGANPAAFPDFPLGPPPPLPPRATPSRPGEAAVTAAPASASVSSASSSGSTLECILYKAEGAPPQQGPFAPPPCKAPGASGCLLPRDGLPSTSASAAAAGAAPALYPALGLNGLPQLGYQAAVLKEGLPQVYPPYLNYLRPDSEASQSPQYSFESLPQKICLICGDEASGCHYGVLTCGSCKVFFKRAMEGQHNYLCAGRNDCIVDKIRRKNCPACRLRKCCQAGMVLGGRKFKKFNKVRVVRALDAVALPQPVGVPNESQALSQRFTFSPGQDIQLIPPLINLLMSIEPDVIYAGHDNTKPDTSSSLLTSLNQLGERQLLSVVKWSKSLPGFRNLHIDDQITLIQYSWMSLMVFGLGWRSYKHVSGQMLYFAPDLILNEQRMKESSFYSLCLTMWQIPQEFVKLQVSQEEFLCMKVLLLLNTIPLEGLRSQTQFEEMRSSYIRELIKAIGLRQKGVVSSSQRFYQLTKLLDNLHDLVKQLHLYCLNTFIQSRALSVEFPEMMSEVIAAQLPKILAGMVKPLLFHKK
In short: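 HEK293T PR-UAS-bla, 2% CS-FBS; 6 hr preincubation, cpd/DMSO pinned, 16 hr 37C/5% CO2; LiveBLAzer B/G 2 hr RT; FRET ch2/ch1 ratio, agonist direction vs DMSO. Viability by CellTiter-Glo in same wells.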

PGR (gene 5241) [5] = molecular target: PGR (gene 5241) (UniProt P06401); assay: TOX21_PR_BLA_Followup_Antagonist_ratio: Tox21 HEK293 Progesterone Receptor (PR) Antagonism Beta-lactamase Follow-Up Assay, Ratio (AID 2283934)
In short: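 HEK293T PR-UAS-bla, 2% CS-FBS; 6 hr plating, then cpd + R5020 (1 nM final), 16 hr 37C/5% CO2. B/G FRET substrate 2 h RT. Ratio ch2/ch1 vs DMSO; CellTiter-Glo viability multiplexed, autofluorescence checked.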

[6] = TOX21_PR_BLA_Followup_Agonist_viability: Viability Assessment in the Tox21 HEK293 Progesterone Receptor (PR) Agonism Beta-lactamase Follow-Up Assay (AID 2283935);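 note: signal loss means lower viability so actives are cytotoxic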
In short: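 HEK293T PR-UAS-bla, 3,000 cells/well, 2% CS-FBS; 6 hr pre-incubation; cpd in DMSO, 16 hr 37C; LiveBLAzer 2 hr RT, then CellTiter-Glo 30 min RT, luminescence. Decrease = lost viability.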

PGR (gene 5241) [7] = molecular target: PGR (gene 5241) (UniProt P06401); assay: TOX21_PR_LUC_Followup_Agonist: Tox21 HEK293 Progesterone Receptor (PR) Agonism Luciferase Follow-Up Assay (AID 2283937; active = hit-call score of the fitted dose curve at least 0.9, where 1 is the maximum; inactive = score below 0.9)
In short: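 Cells: HEK293-PR-A-luc, 3,000/well, 10% charcoal-stripped FBS assay medium. Compound added after 5 h; 16 h, 37C, 0% CO2. ONE-Glo luciferase, luminescence. Positive fit vs DMSO.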

PGR (gene 5241) [8] = molecular target: PGR (gene 5241) (UniProt P06401); assay: TOX21_PR_LUC_Followup_Antagonist: Tox21 HEK293 Progesterone Receptor (PR) Antagonism Luciferase Follow-Up Assay (AID 2283938);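 note: curve fitted upward as signal gain over DMSO baseline despite antagonist label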
In short: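 A follow-up to the PR bla screen using HEK293-PR-A-luc cells, multiplexed with cell viability to flag cytotoxicity. Reporter luminescence after 16 h compound exposure was analysed relative to DMSO.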

[9] = TOX21_PR_LUC_Followup_Antagonist_viability: Viability Assessment in the Tox21 HEK293 Progesterone Receptor (PR) Antagonism Luciferase Follow-Up Assay (AID 2283940)
In short: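 Multiplexed viability counter-screen: after 5 days in charcoal-stripped-FBS medium, HEK293-PR-A-luc cells are plated, pinned with DMSO-dissolved compounds for 16 h at 37C, and ATP content is quantified luminescently via CellTiter-Glo.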

[10] = TOX21_PR_LUC_Followup_Agonist_viability: Viability Assessment in the Tox21 HEK293 Progesterone Receptor (PR) Agonism Luciferase Follow-Up Assay (AID 2283941);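 note: loss of signal means cytotoxicity so actives lower viability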
In short: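 Cells were kept 5 days in charcoal-stripped serum medium before plating HEK293-PR-A-luc at 3,000 cells/well. After 5 h they received DMSO-dissolved compound and incubated 16 h at 37C. Viability was taken from CellTiter-Glo ATP luminescence.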

[11] = molecular target: Cellular tumor antigen p53 (Homo sapiens) (UniProt P04637); assay: TOX21_p53_BLA_p2_ratio: Tox21 HCT-116 p53 Agonism Beta-lactamase Assay, Ratio, Phase 2 (AID 2283592)
In short: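 An inducible beta-lactamase reporter in HCT116 cells signals p53 pathway activation. After 16 h chemical exposure at 37C, cells load CCF4-AM substrate for 2 h at room temperature; activity is the cleaved/uncleaved emission ratio relative to DMSO.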

[12] = TOX21_p53_BLA_p4_viability: Viability Assessment in the Tox21 HCT-116 p53 Agonism Beta-lactamase Assay, Phase 4 (AID 2283597);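 note: hits lower the luminescence signal meaning cytotoxicity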
In short: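 Compound exposure of HCT116 cells lasts 16 h at 37C, 5% CO2, with DMSO stocks diluted 217-fold. Cellular ATP is then quantified by CellTiter-Glo luminescence after 30 min at room temperature.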

[13] = molecular target: Cellular tumor antigen p53 (Homo sapiens) (UniProt P04637); assay: TOX21_p53_BLA_p5_ratio: Tox21 HCT-116 p53 Agonism Beta-lactamase Assay, Ratio, Phase 5 (AID 2283599)
In short: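 HCT-116 cells carrying a p53-inducible beta-lactamase reporter were seeded at 4000 cells/well and dosed after 5 h with compound in DMSO (217-fold dilution). After 16 h at 37C, CCF4-AM substrate was added for 2 h, and the 460/530 nm emission ratio was scored as gain-of-signal versus DMSO.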

[14] = molecular target: Cellular tumor antigen p53 (Homo sapiens) (UniProt P04637); assay: TOX21_p53_BLA_p4_ratio: Tox21 HCT-116 p53 Agonism Beta-lactamase Assay, Ratio, Phase 4 (AID 2283601)
In short: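 HCT116 cells carrying an inducible beta-lactamase reporter were plated at 4000 cells/well, rested 5 h, then exposed to compounds in DMSO (217-fold dilution) for 16 h at 37C. CCF4-AM substrate was loaded 2 h at room temperature; 460/530 nm emission ratio scored gain-of-signal versus DMSO.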

[15] = molecular target: Thyroid hormone receptor alpha (Rattus norvegicus) + Thyroid hormone receptor beta (Rattus norvegicus) (UniProt P18113+P63059); assay: TOX21_TR_LUC_GH3_Antagonist_Followup: Tox21 GH3 Thyroid Hormone Receptor Antagonism Luciferase Follow-Up Assay (AID 2283942)
In short: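 Rat pituitary GH3 cells with a TRα/TRβ-driven luciferase reporter, 5 h attachment, then 15 concentrations (92 uM to 5nM final) plus 1.0 nM T3 agonist, 24 h at 37C/5% CO2. ONE-Glo luminescence; signal change fitted against DMSO baseline.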

THRB (gene 7068) [16] = molecular target: THRB (gene 7068) (UniProt P10828); assay: TOX21_TRB_BLA_Antagonist_Followup_ratio: Tox21 Thyroid Hormone Receptor beta Antagonism Beta-lactamase (BLA) Follow-Up Assay, Ratio (AID 2283958)
THRB (gene 7068), sequence (P10828 whole entry, looked up, the tested form may be a part): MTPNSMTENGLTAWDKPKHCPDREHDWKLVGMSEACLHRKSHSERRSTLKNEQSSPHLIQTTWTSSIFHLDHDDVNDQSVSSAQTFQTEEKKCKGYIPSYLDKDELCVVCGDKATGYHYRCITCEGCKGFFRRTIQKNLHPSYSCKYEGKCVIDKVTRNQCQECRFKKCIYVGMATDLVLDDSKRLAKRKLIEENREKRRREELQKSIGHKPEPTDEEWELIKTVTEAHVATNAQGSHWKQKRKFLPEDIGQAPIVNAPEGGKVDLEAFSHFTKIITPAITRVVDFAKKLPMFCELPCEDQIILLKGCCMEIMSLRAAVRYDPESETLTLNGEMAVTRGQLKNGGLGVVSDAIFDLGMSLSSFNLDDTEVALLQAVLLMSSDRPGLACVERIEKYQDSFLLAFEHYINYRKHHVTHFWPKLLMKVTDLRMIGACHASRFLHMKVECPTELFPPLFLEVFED
In short: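 HEK293T TRb-bla (GAL4 DBD + hTRβ LBD), 2% cs-FBS phenol red-free DMEM, 5 h attach; cpds 11-pt triplicate, 18 h 37C; CCF4-AM 2 h RT; 460/530 ratio vs DMSO; CellTiter-Glo viability same wells.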

THRB (gene 7068) [17] = molecular target: THRB (gene 7068) (UniProt P10828); assay: TOX21_TRB_COA_Antagonist_Followup_ratio: Tox21 Thyroid Hormone Receptor beta Antagonism through Coactivator Recruitment Follow-Up Assay, Ratio (AID 2283967)
In short: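 Cell-free TR-FRET coactivator recruitment with GST-tagged TRβ LBD (5.0 nM) and fluorescein-labeled SRC-2 peptide (200 nM) detected by terbium anti-GST antibody (2 nM). The 520:495 nm emission ratio was normalized to DMSO (0%) and T3 (100%).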

[18] = molecular target: Retinoic acid receptor RXR-alpha (Homo sapiens) (UniProt P19793); assay: TOX21_TR_RXR_BLA_Antagonist_Followup_ratio: Tox21 Thyroid Hormone Receptor beta Retinoid X Receptor alpha (RXRa) Antagonism Beta-lactamase (BLA) Follow-Up Assay, Ratio (AID 2283972)
Retinoic acid receptor RXR-alpha (Homo sapiens), sequence (P19793 whole entry, looked up, the tested form may be a part): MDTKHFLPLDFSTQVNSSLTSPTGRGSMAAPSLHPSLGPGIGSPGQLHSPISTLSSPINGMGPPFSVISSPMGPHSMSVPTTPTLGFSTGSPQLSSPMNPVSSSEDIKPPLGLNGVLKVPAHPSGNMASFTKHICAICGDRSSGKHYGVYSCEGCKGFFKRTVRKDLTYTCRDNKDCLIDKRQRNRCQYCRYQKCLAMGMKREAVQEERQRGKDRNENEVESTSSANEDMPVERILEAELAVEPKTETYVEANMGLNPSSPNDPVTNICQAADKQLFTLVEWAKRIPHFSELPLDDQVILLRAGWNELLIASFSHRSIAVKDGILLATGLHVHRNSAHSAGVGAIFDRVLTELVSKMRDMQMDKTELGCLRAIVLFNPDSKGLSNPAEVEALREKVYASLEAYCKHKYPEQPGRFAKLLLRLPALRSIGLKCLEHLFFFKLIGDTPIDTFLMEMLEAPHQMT
In short: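 Antagonist mode used GAL4 UAS-driven beta-lactamase in HEK293T cells expressing RXRa, treated for 16 h with compound concentration series. Activity was taken from the blue/green (460:530 nm) ratio of cleaved to uncleaved substrate.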

[19] = TOX21_TR_RXR_BLA_Antagonist_Followup_viability: Viability Assessment in the Tox21 Thyroid Hormone Receptor beta Retinoid X Receptor alpha (RXRa) Antagonism Beta-lactamase (BLA) Follow-Up Assay (AID 2283979)
In short: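 RXRa-UAS-bla HEK293T cells seeded 2,500/well in phenol red-free DMEM with 2% charcoal-stripped FBS, attached 5 h, then exposed to compounds at 11 concentrations in triplicate for 16 h at 37C/5% CO2. Viability read by CellTiter-Glo ATP luminescence; bidirectional fit versus DMSO.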

Measured: AC50

C[n+]1ccccc1/C=N/O
inactive: [1] | [2] | [3]

CC(=O)OCC(=O)[C@@]1(O)CC[C@H]2[C@@H]3CCC4=CC(=O)C=C[C@]4(C)[C@H]3[C@@H](O)C[C@@]21C
inactive: PGR (gene 5241) [4] | PGR (gene 5241) [5] | [6] | PGR (gene 5241) [8] | [9] | [10]
active: PGR (gene 5241) [7] 2280 nM

NC(N)=NN=Cc1c(Cl)cccc1Cl
inactive: [11] | [2] | [12] | [13] | [3] | [14]

COc1c(N2C[C@@H]3CCCN[C@@H]3C2)c(F)cc2c(=O)c(C(=O)O)cn(C3CC3)c12
inactive: [11] | [2] | [13] | [14]

CCCCNCCCC
inactive: [11] | [2] | [12] | [13] | [3]

CNCCc1ccccn1
inactive: [11] | [2] | [12] | [3] | [14]

CO[C@H]1C[C@H](O[C@H]2[C@H](C)[C@@H](O[C@@H]3O[C@H](C)C[C@H](N(C)C)[C@H]3O)[C@@H](C)C[C@]3(CO3)C(=O)[C@H](C)[C@@H](O)[C@@H](C)[C@@H](C)OC(=O)[C@@H]2C)O[C@@H](C)[C@@H]1O
inactive: [11] | [2] | [13] | [3]

CN(C)CCN(Cc1cccs1)c1ccccn1
inactive: [11] | [2] | [13] | [14]

COC[C@H](c1ccc(C(F)(F)F)cc1)N1CCN(C2(C)CCN(C(=O)c3c(C)ncnc3C)CC2)C[C@H]1C
inactive: [11] | [12] | [13] | [3] | [14]

CN(CCO)CC(O)Cn1cnc2c1c(=O)n(C)c(=O)n2C (stereo unspecified) (tested in a mixture with another compound)
inactive: [1] | [12] | [3]

c1cnc2c(n1)CCCC2
inactive: [11] | [2] | [12] | [13] | [14]

CCOC(=O)[C@H](CCc1ccccc1)N[C@H]1CCCN2CCC[C@@H](C(=O)O)N2C1=O
inactive: [11] | [12] | [13] | [14]

C=CS(=O)(=O)O
inactive: [11] | [12] | [13] | [3] | [14]

CN1C[C@@H]2C[C@H]1CN2c1cc2c(cc1F)c(=O)c(C(=O)O)cn2C1CC1
inactive: [11] | [2] | [12] | [13] | [14]

COc1cc([C@@H]2c3cc4c(cc3[C@H](O)[C@H]3COC(=O)[C@H]23)OCO4)cc(OC)c1OC
active: THRB (gene 7068) [16] 27.3 nM
inactive: [11] | [2] | [12] | [13] | [14] | [15] | THRB (gene 7068) [17] | [18] | [19]

CCCCCCCCCCCCCCCCN
inactive: [11] | [13] | [3] | [14]

Cc1cccc(Br)c1
inactive: [11] | [2] | [13] | [14]

C[C@@H]1O[C@@H](OC[C@H]2O[C@@H](Oc3c(-c4ccc(O)c(O)c4)oc4cc(O)cc(O)c4c3=O)[C@H](O)[C@@H](O)[C@@H]2O)[C@H](O)[C@H](O)[C@H]1O
inactive: [11] | [12] | [13] | [3] | [14]

Oc1cn2c(n1)Nc1ccc(Cl)c(Cl)c1C2
inactive: [11] | [2] | [13] | [3] | [14]

N#CC1(O)CCCCC1
inactive: [11] | [2] | [14]

— PubChem BioAssay (EPA / NIEHS)
